Screens: PubChem BioAssay, several laboratories
A selection: hits, their analogues and other compounds. The true share with any hit is near 4.6%.
tim10-1 inh = growth inhibitors of tim10-1 mutant yeast, primary screen, luminescence, uHTS. hit rate 2.2% among 330,000. S. cerevisiae tim10-1 ts strain growth, BacTiter-Glo, 24 h. AID 463190, 2010. inhibition, % at 20 µM;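 active means inhibition of at least 40%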;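 further: mutant grown at 25 °C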
PfHsp90 set2 = growth inhibition of PfHsp90-expressing yeast, primary screen, antimalarial PfHsp90 inhibitor project, S. cerevisiae, BacTiter-Glo luminescence, single point, set 2. BacTiter-Glo ATP, 48 h; yeast lacking PDR1 and PDR3 efflux regulators. inhibition, % at 9.4 µM. hit rate 0.32% among 310,000. AID 504621, 2011;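 active means every replicate shows inhibition above about 80%, whatever the replicate mean, limit read from the data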
tim23-1 inh = growth inhibitors of tim23-1 mutant yeast, primary screen, luminescence, uHTS; S. cerevisiae tim23-1 growth, BacTiter-Glo luminescence, 24 h; inhibition, % at 20 µM; hit rate 1.3% among 330,000; AID 463212, 2010;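 active means growth inhibition of the mutant yeast at or above 50%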;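 further: temperature-sensitive mutant grown at 25 °C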
NLRP3 yeast inh = NALP3 inflammasome inhibitors in reconstituted yeast, primary screen, luminescence, uHTS; hit rate 0.39% among 330,000; Yeast reconstituted NLRP3/ASC/caspase-1, beta-gal luminescence, 24 h; inhibition, % at 10 µM;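 active means inhibition of 50% or more; inactive means inhibition below 50%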
TIM10 inh = growth inhibitors of isogenic TIM10 control yeast, primary screen, counter-screen for tim10-1 yeast inhibitor project, luminescence, uHTS; AID 463195, 2010; S. cerevisiae TIM10 strain growth, BacTiter-Glo luminescence, 24 h; inhibition, % at 10 µM; hit rate 1.4% among 330,000;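 active means inhibition of 40% or more at the single tested concentration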;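 further: wild-type TIM10 isogenic control strain grown at permissive 25 °C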
SKKanGAS inh = S. pyogenes SKKanGAS growth inhibitors in kanamycin, primary screen, streptokinase expression inhibitor project, SKKanGAS strain, BacTiter-Glo luminescence; 6 h; inhibition, % at 7.5 µM; hit rate 1.3% among 300,000;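 active means mean replicate score, as percent of positive control median, at least 50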;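 further: strain carries kanamycin resistance gene driven by streptokinase promoter and grows in 40 µg/ml kanamycin; loss of luminescence reflects streptokinase promoter inhibition or plain growth inhibition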
tim10-1 conf = growth inhibitors of tim10-1 mutant yeast, confirmation, single concentration, luminescence, S. cerevisiae | S. cerevisiae tim10-1 ts strain growth, BacTiter-Glo, 24 h | inhibition, % at 20 µM | shares compounds with tim10-1 inh | hit rate 56% among 7,400;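 active means inhibition of yeast growth at or above a set limit in either of two repeat tests at 20 µM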;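 further: tim10-1 mutant grown at permissive 25 °C to find synthetic lethal compounds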
Each line names hits and unclear results; the compound was inactive in the other large screens (follow-up assays come after a bar, where shown).

Cc1cccn2c(=O)c3cc(C(=O)NC4CCCC4)c(=N)n(CC4CCCO4)c3nc12 (stereo not drawn)	none
Cc1nc2ccc(NS(=O)(=O)c3ccc(C)c(C)c3)cc2s1	tim10-1 inh 42 | tim10-1 conf inactive
Cc1ccc(Sc2ncccc2C(=O)NCC(c2ccc(F)cc2)N2CCOCC2)cc1C (stereo not drawn)	none
CC1(C)Cc2c(sc(NC(=O)C(=O)N3CCCC3)c2C#N)CO1	tim10-1 inh 41 | tim10-1 conf inactive
CCOC(=O)N1CCC(NC(=O)c2ccc3c(Cl)c4c(nc3c2)CCCC4)CC1	tim10-1 inh 41 (no result: SKKanGAS inh) | tim10-1 conf inactive
COc1ccc2[nH]c3c(N4CCC(O)(c5cccc(C(F)(F)F)c5)CC4)ncnc3c2c1	tim10-1 inh 42 | tim10-1 conf inactive
S=C(NCC1CCCO1)N1CCN(Cc2ccccc2)CC1 (stereo not drawn)	none
CC(=O)Oc1ccc(/C=C2/Oc3ccccc3C2=O)cc1	tim10-1 inh 44 | tim10-1 conf inactive
CC1=NN(c2ccccc2)C(=O)/C1=C\C=C1/N(C)c2ccccc2C1(C)C	tim10-1 inh 42.1 | tim10-1 conf inactive
CS(=O)(=O)Nc1ccc(C2=NN(C(=O)c3ccccc3)C(c3cccs3)C2)cc1 (stereo not drawn)	none
O=C(Nc1ncccc1O)c1cccc(S(=O)(=O)N2CCc3ccccc32)c1	none
CCN(C(=O)COC(=O)c1ccccc1Oc1ccccc1)c1c(N)n(Cc2ccccc2)c(=O)[nH]c1=O	none (no result: tim10-1 inh, tim23-1 inh, NLRP3 yeast inh, TIM10 inh, SKKanGAS inh)
COc1ccc(/C=C/C(=O)NC2CC3CCC2C3)cc1 (stereo not drawn)	none
CCOc1ccc(N(Cc2ccc(OC)cc2)C(=O)c2ccco2)cc1	tim10-1 inh 44 | tim10-1 conf inactive
N#Cc1ccccc1S(=O)(=O)N1CCN(C(=O)C2CCC2)CC1	tim10-1 inh 97 | tim10-1 conf inactive
CC1=NOC2(C1)N(C)c1ccccc1C2(C)C (stereo not drawn)	none
COc1cc2c(cc1NC(=S)Nc1cccc(C(F)(F)F)c1)oc1ccccc12	tim10-1 inh 40 (no result: PfHsp90 set2) | tim10-1 conf inactive
CNC(=S)N1N=C(c2cccs2)CC1c1ccc(F)cc1 (stereo not drawn)	tim10-1 inh 43 | tim10-1 conf inactive
CCOc1cccc(-c2cc(-c3n[nH]c(=S)n3CC)c3ccccc3n2)c1	tim10-1 inh 53.0 | tim10-1 conf inactive
CN(C)Cc1ccccc1C(O)(c1ccccc1)c1ccccc1	none
COc1ccccc1C(=O)Nc1ccccc1SC(=O)c1ccccc1OC	tim10-1 inh 43 | tim10-1 conf 37
COc1ccc2c(c1OC)C(=O)N1C2SC(C)(C)[C@H]1C(=O)NC(C)C (stereo partly drawn)	none
COc1cc(/C=N/n2nnnc2N)ccc1OCC(N)=O	none
COc1cc(SC#N)ccc1N=Cc1c(C)[nH]n(-c2ccc(Cl)cc2)c1=O	tim10-1 inh 42 | tim10-1 conf inactive
CSc1ncc(Cl)c(C(=O)Nc2nnc(SC/C=C/c3ccccc3)s2)n1	tim10-1 inh 42 (no result: PfHsp90 set2) | tim10-1 conf 39
Cc1ccc(/C=N\Nc2cn[nH]c(=O)c2Cl)cc1	none
O=C(CCl)N1CCN(S(=O)(=O)Cc2ccccc2)CC1	tim10-1 inh 42.8 (no result: SKKanGAS inh) | tim10-1 conf inactive
Cc1ccc(C(=O)O/N=C(\c2ccccc2)c2cccnc2)cc1	tim10-1 inh 41.9 | tim10-1 conf 36.0
Fc1ccccc1CNCCC(Cc1ccccc1)c1ccc2c(c1)OCO2 (stereo not drawn)	tim10-1 inh 47 | tim10-1 conf inactive
CC(=O)Nc1cccc(C(=O)/C=C/c2ccc(F)cc2)c1	tim10-1 inh 41 | tim10-1 conf 31
COc1ccc(N2CCN(c3cc(C)nc4ccc(OC)cc34)CC2)cc1	tim10-1 inh 43 | tim10-1 conf inactive
COc1ccc(/C=C/C(=O)c2cc(F)ccc2OC(=O)c2ccccc2OC)cc1OC	none (no result: tim10-1 inh, tim23-1 inh, NLRP3 yeast inh, TIM10 inh)
Oc1ccc(-c2[nH]ncc2-c2ccc(Cl)cc2)c(O)c1	none (no result: PfHsp90 set2)
COc1ccc(CNC(=O)c2nc(S(=O)(=O)Cc3ccccc3)ncc2Cl)cc1	tim10-1 inh 59 | tim10-1 conf 31
